USP17 inh – blocks human USP17 ubiquitin-rhodamine cleavage. purified USP17, Ub-rhodamine cleavage fluorescence, 3 h. A8MUK1. 47,000 tested, 6.5% active. inhibition, % at 50 µM
USP8 block – blocks human USP8 ubiquitin-rhodamine cleavage; AID 1645853; purified USP8, Ub-rhodamine cleavage fluorescence, 30 min; inhibition, % at 20 µM; P40818; 47,000 tested, 4.2% active
USP30 inh – human USP30 deubiquitinase inhibition. purified USP30, Ub-rhodamine cleavage fluorescence. inhibition, % at 25 µM. 47,000 tested, 5.3% active. AID 1645860
USP10 block – human USP10 deubiquitinase inhibition; Q14694; purified USP10, Ub-rhodamine fluorescence, 60 min; inhibition, % at 20 µM; AID 1645856; 47,000 tested, 1.1% active
Target sequence (Q14694 whole entry, looked up): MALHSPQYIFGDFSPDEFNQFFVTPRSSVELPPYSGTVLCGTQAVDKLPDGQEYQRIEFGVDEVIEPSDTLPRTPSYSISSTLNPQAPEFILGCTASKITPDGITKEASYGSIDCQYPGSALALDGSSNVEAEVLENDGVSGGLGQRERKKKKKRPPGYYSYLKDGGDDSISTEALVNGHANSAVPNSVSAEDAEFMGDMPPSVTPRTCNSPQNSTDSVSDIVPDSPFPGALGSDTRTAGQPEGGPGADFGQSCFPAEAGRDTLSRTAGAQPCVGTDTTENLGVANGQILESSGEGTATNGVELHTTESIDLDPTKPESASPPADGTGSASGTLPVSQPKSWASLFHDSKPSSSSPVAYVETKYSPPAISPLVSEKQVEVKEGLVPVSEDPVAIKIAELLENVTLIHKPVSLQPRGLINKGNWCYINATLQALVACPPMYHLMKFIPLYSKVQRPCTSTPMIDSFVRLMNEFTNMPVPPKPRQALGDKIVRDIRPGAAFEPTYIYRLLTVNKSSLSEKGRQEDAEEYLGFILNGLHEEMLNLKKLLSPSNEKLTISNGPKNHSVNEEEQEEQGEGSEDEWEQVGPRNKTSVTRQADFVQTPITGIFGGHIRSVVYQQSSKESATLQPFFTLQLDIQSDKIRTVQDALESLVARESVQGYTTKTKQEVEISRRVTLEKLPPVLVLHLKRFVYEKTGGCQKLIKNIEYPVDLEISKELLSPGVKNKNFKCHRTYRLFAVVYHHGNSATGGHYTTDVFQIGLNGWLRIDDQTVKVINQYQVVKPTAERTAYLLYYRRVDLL
USP28 inh – blocks human USP28 ubiquitin-rhodamine cleavage; Q96RU2; purified USP28, Ub-rhodamine cleavage fluorescence, 30 min; inhibition, % at 25 µM; 47,000 tested, 3% active
* hit, by the source's call; i = inactive; . = no result shown. Shown are actives, neighbours in structure and some others; about 14% of the full set was active somewhere. Cut-off read from the data, not from the text of the source: active = inhibition above about 30%; inactive = the rest.

SMILES | USP17 inh | USP8 block | USP30 inh | USP10 block | USP28 inh
O=C(COc1ncnc2cc([N+](=O)[O-])ccc12)NCc1ccc2c(c1)OCO2 | 29 | 66* | 1 | 20 | 3
CCOC(=O)c1ccc2nc(NC(=O)Cc3cccc4ccccc34)sc2c1 | 11 | 16 | 36* | 8 | 9
O=c1[nH]c(=O)n(-c2ccc(F)cc2)c2c1CN(Cc1ccco1)CN2 | -2 | -1 | -1 | 2 | -2
CC1(C)C(=O)CC[C@@]2(C)C1CC[C@]1(C)C2CC[C@@H]2[C@H]3[C@H]4OC[C@@]3(CCC4(C)C)CC[C@]21C (some centres undefined) | 13 | 25 | 31* | 0 | 4
O=C(c1ccc2c(c1)OCO2)N1CCCCC1c1nncn1CC1CC1 (centres undefined) | -6 | -95 | 11 | -1 | 3
C[C@@H](NC(=O)c1ccc2c(c1)OCCO2)c1nc2cc(-c3ccccc3F)ncn2n1 | 66* | -6 | 78* | 5 | 47*
O=C(NC1CC1)c1ccc(-c2ccccc2F)o1 | . | -12 | -21 | -2 | 0
Cc1ccc(NC(=O)Cc2nnc3ccc(-c4nc(C)no4)cn23)c(C)c1 | 10 | -134 | 9 | 3 | 0
COc1cc(NC(=O)CSc2ncnc3scc(-c4ccccc4)c23)c(C(=O)O)cc1OC | -19 | -47 | -147 | 30* | -46
CCc1ccccc1NC(=O)Cn1c(C)nc2c(c1=O)CCN(Cc1ccccc1)C2 | 19 | 52* | -54 | -1 | -16
O=C(NCc1ccc(F)cc1)NCc1cnn2ccccc12 | 0 | 0 | -1 | 0 | 0
COc1ccc(NC(C)C(=O)N2CC(=O)Nc3ccccc32)cc1 (centres undefined) | 14 | 19 | 13 | 1 | 3
CCOc1ccccc1NC1c2ccccc2C(=O)N1c1cccnc1 (centres undefined) | 43* | 71* | -8 | -2 | 1
O=C(NCc1ccccc1Cl)C1=Cc2ccccc2OC1 | 6 | 1 | 15 | 8 | 22
CN(C)c1ccc(NC(=O)c2ccc(Cn3cc([N+](=O)[O-])cn3)cc2)cc1 | 29 | 46* | -55 | 3 | 28
Cc1cccc(N2C(=O)/C(=C\c3ccc4c(c3)OCCO4)c3ccccc3C2=O)c1 | 55* | 88* | 6 | -6 | 13
COc1ccc(-c2cc3c(=O)n(CC(=O)NCCN4CCCC4)ncn3n2)cc1 | 43* | 13 | 34* | -4 | 18
Oc1ccccc1CNc1nc2ccccc2n1CCN1CCCCC1 | 0 | 8 | 2 | 3 | -4
Cc1ccc(C(CNC(=O)Cc2ccc(F)cc2)N2CCOCC2)cc1 (centres undefined) | -6 | -3 | -4 | 1 | -3
COc1ccc(Br)c(-c2nc(CS(=O)(=O)c3ccc(F)cc3)no2)c1 | 18 | 26 | 38* | 7 | 28
Cc1cccc(NC(=O)c2cc(-c3ccc(C)c(C)c3O)n[nH]2)c1 | 88* | 81* | 76* | 26 | 28
Cc1cccc(Nc2nccnc2C2CCCN2C(=O)C(C)C)n1 (centres undefined) | 4 | 0 | 8 | -2 | -3
COCCN1C(=O)C[C@@H]2[C@H]1CCN2C(=O)c1cccc(OC)c1 | 1 | -57 | -4 | -1 | 7
O=C(CN1CCCCC1)Nc1nnc(-c2ccc([N+](=O)[O-])cc2)s1 | 38* | -79 | 34* | 11 | 35*
Cc1ccc2nc(CNc3cc(F)ccc3C)cc(=O)n2c1 | -12 | -4 | -56 | -8 | -5
SMILES | USP17 inh | USP8 block | USP30 inh | USP10 block | USP28 inh
Cc1cnc(C2CCCN2C(=O)c2cc(C3CCCCC3)no2)[nH]1 (centres undefined) | -3 | -8 | 0 | 1 | 0
Cn1nc(C(=O)N2CCCCC2)c2c1-c1ccsc1CC2 | 16 | -5 | . | -2 | .
CCc1ccc2nc(NC(=O)c3ccc(=O)[nH]c3)sc2c1 | 33* | -5 | 1 | 9 | 1
Cc1ccc(CNC(=O)Cn2c(=O)cc(-c3nc(C)no3)c3ccccc32)cc1 | 42* | 6 | -7 | 4 | -6
O=C1[C@H]2Cc3c([nH]c4ccccc34)C(c3cccc([N+](=O)[O-])c3)N2C(=O)CN1CC1CCCO1 (some centres undefined) | -7 | -87 | -10 | 3 | -5
N#Cc1ccc(Cl)cc1NC(=O)COc1cccnc1[N+](=O)[O-] | 50* | -63 | 31* | -3 | 2
COc1cccc(C(=O)Nc2ccccc2C(=O)NCCc2ccccc2)c1 | 29 | -2 | 49* | 10 | 13
Cc1nnc(-c2cnn(-c3ccccc3)c2N)n1Cc1cccc(C(F)(F)F)c1 | 4 | 7 | 21 | 0 | 8
C[C@@H](NS(=O)(=O)c1ccc(Cl)cc1)C(=O)NCc1cscn1 | 18 | 24 | 21 | 0 | 10
COc1ccc(C)cc1NC(=O)c1cc(-c2ccc(Cl)cc2)nc2ccccc12 | -3 | -7 | -13 | -3 | -10
COc1ccc(OC)c(NC(=O)C2=C(C)Nc3ncnn3C2c2ccccn2)c1 (centres undefined) | 7 | 5 | 4 | 2 | 1
CCOc1ccc(S(=O)(=O)Nc2ccc[nH]c2=O)cc1 | 87* | 9 | -1 | 1 | 16
Cc1ccccc1NC(=O)NC1CCN(c2ccc(F)cc2)C1=O (centres undefined) | 10 | 13 | 26 | 4 | 7
Cc1cccc(NC(=O)c2cc3ccccc3c(=O)s2)c1 | 69* | 33* | . | 18 | .
COC(=O)c1cccc(Nc2c(-c3ccccc3O)nc3cnccn23)c1 | -8 | -8 | . | -3 | .
Cc1ccc(CNC(=O)CCc2nnc3c(=O)n(-c4ccc(C)c(C)c4)ccn23)cc1 | 32* | 41* | 40* | 1 | 33*
O=C(CSc1nc2cc(C(F)(F)F)ccc2s1)NCC(=O)c1ccccc1 | 91* | 32* | 0 | 45* | 5
O=C(Nc1ccncc1)c1nc2c(s1)CCN(C(=O)c1ccccc1)CC2 | -9 | -30 | -23 | 0 | -7
Cc1ccc(S(=O)(=O)N(Cc2cccnc2)Cc2cc3ccccc3[nH]c2=O)cc1 | 0 | -4 | 11 | -1 | 5
CC1CCN(CCCN2C(=O)C3C(C(=O)Nc4ccc(C(C)C)cc4)C4C=CC3(O4)C2C(=O)NC2CCCCC2)CC1 (centres undefined) | -6 | -5 | -1 | -1 | -7
COc1cccc(-c2cc(C(F)(F)F)nc(-n3nnc4ccccc43)n2)c1 | 5 | 3 | 0 | -1 | 0
O=c1c2ccccc2nc(/C=C/c2ccco2)n1Cc1ccccc1 | -100 | 0 | i | -10 | -181
O=C(Nc1cccnc1)c1coc(NC(=O)c2ccco2)n1 | -11 | -142 | 2 | 0 | 6
CN1CC(C(=N)N)C(=O)NC1=O (centres undefined) | . | -41 | 4 | -9 | 4
COc1ccc(OC)c(NC(=O)Cn2c(=O)n(C3CCCCC3)c(=O)c3ccccc32)c1 | 24 | 18 | 28 | 43* | 13
N#Cc1c(F)cccc1N1CCC(C2CCCCCN2C(=O)C2CC2)CC1 (centres undefined) | 15 | 3 | 34* | 0 | 25
c1ccc2c(c1)CCN(c1ncnc3c1[nH]c1ccccc13)C2 | 0 | 44* | -6 | 2 | 7
COc1ccc2nc3c(cc2c1)CN(CC1CC1)C(=O)CO3 | 5 | 1 | 40* | 0 | 14
COc1ccc2c(c1)C[C@@H](c1cccnc1)N[C@H]2c1cccnc1 | 10 | 41* | 13 | -1 | 7
